Compounds without any hit were thinned out: in the full panel of roughly 83,000, 20% have a hit.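 Method: cells in 96-well plates; compound added at one concentration; 48 h incubation; percent growth measured; values under 10 scored active.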 Unmarked numbers belong to inactive results. Calls of active or inactive are those of the source.

Among the test systems are SR leukemia; RPMI-8226 leukemia; OVCAR-8 ovarian; OVCAR-5 ovarian; OVCAR-4 ovarian; SK-OV-3 ovarian; IGROV1 ovarian; OVCAR-3 ovarian; HS 578T breast; NCI/ADR-RES ovarian.
Holding throughout (assay): NCI-60 one-dose screen, 48 h (100 = growth as untreated, 0 = no growth, -100 = all killed)
Common to all, as to details: 10 µM unless noted

On to `COc1ccccc1CNc1nc(N)nc2[nH]c3ccc(O)cc3c12`, for which the growth with SR leukemia was 4.16% (active); with RPMI-8226 leukemia, 48.8%; with OVCAR-8 ovarian, 53.7%; in the experiment on OVCAR-5 ovarian, 76.4%; with OVCAR-4 ovarian, 80.2%; in the experiment on SK-OV-3 ovarian, 73.4%. For the same molecule, the growth with IGROV1 ovarian is 50.9%; with OVCAR-3 ovarian, 44.6%; in the experiment on HS 578T breast, 59.2%; with NCI/ADR-RES ovarian, 82.6%.

For `N#Cc1cnc2cc(OC[C@@H](O)CO)c(NC(=O)CC3CSSC3)cc2c1Nc1ccc(OCc2cccc(F)c2)c(Cl)c1`, the growth in the experiment on SR leukemia was 1.96% (active); in the experiment on RPMI-8226 leukemia, -29.7% (active); in the experiment on OVCAR-8 ovarian, -48.2% (active); with OVCAR-5 ovarian, -72.8% (active); in the experiment with OVCAR-4 ovarian, -64.4% (active); in the experiment on SK-OV-3 ovarian it was -86.2% (active). Besides, the growth in the experiment on IGROV1 ovarian is -56% (active); in the experiment on OVCAR-3 ovarian it was -81.3% (active); with HS 578T breast, -39.8% (active); in the experiment on NCI/ADR-RES ovarian, 85.9%.

On to `COc1cc2nc(Cl)nc(Nc3cccc(C(=O)/C=C/c4ccc(Cl)cc4)c3)c2cc1OC`, for which the growth was 10.4% with SR leukemia; 0.0429% (active) in the experiment with RPMI-8226 leukemia; 78.9% with OVCAR-8 ovarian; 85.5% in the experiment on OVCAR-5 ovarian; 70.8% in the experiment on OVCAR-4 ovarian; 89% with SK-OV-3 ovarian. Also, the growth is 68.3% in the experiment with IGROV1 ovarian, 48.8% in the experiment with OVCAR-3 ovarian, 101% in the experiment with HS 578T breast and 65.7% in the experiment with NCI/ADR-RES ovarian.

On to `Cc1nn(-c2ccc(Cl)cc2)c(=O)n1CCn1cnc2ccccc21`, for which the growth is 104% in the experiment with SR leukemia; 104% in the experiment with RPMI-8226 leukemia; 112% with OVCAR-8 ovarian; 99.9% with OVCAR-5 ovarian; 118% in the experiment on OVCAR-4 ovarian; 113% in the experiment on SK-OV-3 ovarian. Further, the growth with IGROV1 ovarian was 102%; in the experiment on OVCAR-3 ovarian it was 111%; with HS 578T breast, 100%; in the experiment on NCI/ADR-RES ovarian, 103%.

`COc1ccc(/C=C(\C#N)c2cc3ccccc3n2C(C)=O)cc1`: the growth in the experiment with SR leukemia was 47.3%; in the experiment with RPMI-8226 leukemia, 83.2%; in the experiment with OVCAR-8 ovarian it was 103%; in the experiment on OVCAR-5 ovarian it was 104%; in the experiment with OVCAR-4 ovarian, 96.5%; in the experiment with SK-OV-3 ovarian, 107%. Also, the growth in the experiment on IGROV1 ovarian is 89.8%; with OVCAR-3 ovarian, 92.8%; in the experiment with HS 578T breast, 87.4%; in the experiment with NCI/ADR-RES ovarian, 55.6%.

With `COC(=O)[C@]12CC[C@@H](C)[C@H](C)[C@@H]1C1=CC[C@@H]3[C@@]4(C)C[C@@H](OC(C)=O)[C@H](OC(C)=O)[C@@](C)(COC(C)=O)[C@@H]4[C@H](O)C[C@@]3(C)[C@]1(C)CC2`, the growth with SR leukemia is 2.75% (active); in the experiment on RPMI-8226 leukemia, 5.96% (active); in the experiment on OVCAR-8 ovarian it was 16.9%; in the experiment with OVCAR-5 ovarian, 34.6%; in the experiment with OVCAR-4 ovarian it was 19.3%; in the experiment on SK-OV-3 ovarian, 2.45% (active). The growth was 36.7% in the experiment with IGROV1 ovarian, 15% in the experiment with OVCAR-3 ovarian, 35.9% with HS 578T breast and 10.5% in the experiment on NCI/ADR-RES ovarian.

Take `O=C1c2ccccc2NC(c2cn(-c3ccccc3)nc2-c2cccnc2)N1Cc1ccccc1` (stereo not given): the growth in the experiment on SR leukemia was 78.8%; with RPMI-8226 leukemia it was 76.5%; with OVCAR-8 ovarian, 98.3%; with OVCAR-5 ovarian, 91.5%; in the experiment on OVCAR-4 ovarian, 92.2%; in the experiment with SK-OV-3 ovarian, 117%. Moreover, the growth was 76.5% in the experiment with IGROV1 ovarian, 102% in the experiment with OVCAR-3 ovarian, 96.2% in the experiment with HS 578T breast and 97.3% in the experiment on NCI/ADR-RES ovarian.

For the molecule `Cc1c(C)c2c(c(C)c1NC(=O)CCCCCCC(=O)O)CCC(C)(CCCC(C)CCCC(C)CCCC(C)C)O2` (stereo not given), the growth with SR leukemia was 6.23% (active); in the experiment with RPMI-8226 leukemia it was 69%; with OVCAR-8 ovarian, 69.1%; with OVCAR-5 ovarian, 121%; in the experiment with OVCAR-4 ovarian, 58.5%; with SK-OV-3 ovarian it was 99.3%. Moreover, the growth in the experiment with IGROV1 ovarian was 89.8%; in the experiment with OVCAR-3 ovarian it was 65.5%; in the experiment on HS 578T breast, 101%; in the experiment with NCI/ADR-RES ovarian, 77.3%.

As for `CC(=O)NC1=C(C#N)C(c2ccccc2Cl)c2c(ccc3ccccc23)O1` (stereo not given), the growth in the experiment on SR leukemia was 37.1%; in the experiment on RPMI-8226 leukemia, 55.5%; with OVCAR-8 ovarian it was 82%; in the experiment on OVCAR-5 ovarian, 86.3%; in the experiment with OVCAR-4 ovarian it was 88.8%; with SK-OV-3 ovarian, 85%. Also, the growth is 46.1% in the experiment on IGROV1 ovarian, 41.2% in the experiment with OVCAR-3 ovarian, 74.9% with HS 578T breast and 33.8% in the experiment on NCI/ADR-RES ovarian.

For the molecule `CCN1CCN(C(=O)[C@]23CCC(C)(C)C[C@@H]2C2=CC[C@@H]4[C@@]5(C)C/C(=C/c6ccncc6)C(=O)C(C)(C)[C@@H]5CC[C@@]4(C)[C@]2(C)CC3)CC1`, the growth with SR leukemia is -29.1% (active); with RPMI-8226 leukemia, -32.1% (active); in the experiment with OVCAR-8 ovarian, 7.29% (active); with OVCAR-5 ovarian, -20.4% (active); in the experiment with OVCAR-4 ovarian, 6.7% (active); in the experiment with SK-OV-3 ovarian, 16.2%. For the same molecule, the growth in the experiment on IGROV1 ovarian was -9.63% (active); in the experiment on OVCAR-3 ovarian, -85.7% (active); in the experiment on HS 578T breast, -23.6% (active); with NCI/ADR-RES ovarian it was -49.2% (active).

As to `O=C(/C=C/c1cccc2ccccc12)Nc1ncc(Cc2ccccc2)s1`, the growth with SR leukemia is 13.1%; in the experiment on RPMI-8226 leukemia, 8.58% (active); in the experiment with OVCAR-8 ovarian it was 29%; in the experiment with OVCAR-5 ovarian, 22.7%; in the experiment with OVCAR-4 ovarian, 6.74% (active); in the experiment on SK-OV-3 ovarian, 20.9%. The growth is 15.8% in the experiment on IGROV1 ovarian, -17.8% (active) in the experiment on OVCAR-3 ovarian, 12.7% in the experiment with HS 578T breast and -8.05% (active) in the experiment on NCI/ADR-RES ovarian.

In the case of `Cc1cc(N(CCCNc2ccnc3cc(Cl)ccc23)Cc2ccco2)nc(N2CCOCC2)n1`, the growth with SR leukemia is 8.63% (active); with RPMI-8226 leukemia, 35.1%; in the experiment with OVCAR-8 ovarian it was 80.4%; with OVCAR-5 ovarian, 79%; in the experiment on OVCAR-4 ovarian, 65.7%; in the experiment with SK-OV-3 ovarian it was 78.6%. For the same molecule, the growth with IGROV1 ovarian was 45.2%; in the experiment with OVCAR-3 ovarian, 72.4%; with HS 578T breast, 77.5%; in the experiment with NCI/ADR-RES ovarian it was 67.4%.

The values above are taken from PubChem BioAssay (NCI).
